Screening data from PubChem.
Only a selection was taken, and hits are over-represented in it overall.
KDM5B inh: KDM5B demethylase inhibition | AID 1347165 | KDM5B demethylase, FDH-coupled NADH fluorescence (FDH is formaldehyde dehydrogenase) | Potency, µM (highest dose often 57.7 µM), usual class: inhibitors | actives 2.6% (n = 220,000) | Q9UGL1; active = well fitted inhibition curve with a large enough effect; also: 0% is about no effect; nearly all actives have a fitted effect of over 70% in size
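Compound dilutions met 200 nM (final) KDM5BΔAP for 10 min at room temperature before substrate addition. The substrate mix held 12.5 µM H3K4me3 with cofactors 25 µM α-ketoglutarate and 50 µM Fe²⁺. NADH signal gain over 30 min defined activity.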
* = called active by the depositor; i = inactive; [ ] = dose if it differs, or a comment. Potency is read from the fitted curve at half-maximal effect.

SMILES | KDM5B inh
O=C(O)[C@@H]1CN(C(=O)CCn2ccc(=O)[nH]c2=O)C[C@H]1c1cccc(F)c1 | i
CCn1nccc1C(=O)N1CCC2(CC1)N(Cc1cccc(F)c1)C(=O)CS2=O (stereo not given) | i
CC(=O)N1CCN(c2cc(-c3noc([C@@H]4CCCN4Cc4ccc(C(F)(F)F)cc4)n3)ccn2)CC1 | 28µM*
CN(C)c1cccc(C(=O)NC2CCN(c3cc(-c4ccccc4)[nH]n3)CC2)c1 | 20µM*
O=C(NC1CC(c2nnc(CO)n2C2CC2)C1)c1nc2ccccc2[nH]1 (stereo not given) | 32µM*
COc1ccc(C(=O)NC2CCN(c3cnn(C)c(=O)c3)CC2)cc1OC | i
CC(Oc1ccc(Cl)cc1Cl)C(=O)NC(C)c1ccccc1 (stereo not given) | i
CCOCc1nc(C2CCCN(C(=O)Cc3ccc(F)cc3)C2)no1 (stereo not given) | i
CCCC(=O)Nc1nnc(SCC(=O)N2CCN(c3ccccc3)CC2)s1 | i
O=C(Nc1ccc2c(c1)CCCN2C(=O)c1cccs1)c1ccccc1Cl | i
COC(=O)c1cc(S(=O)(=O)N2CCCCC2)ccc1N1CCOCC1 | i
CCOC(=O)C1=CN(CC(=O)Nc2c(C)cc(C)cc2C)S(=O)(=O)N=C1C | i
O=C(CCCc1ccccc1)NC1CCN(c2cc(-c3ccccc3)[nH]n2)CC1 | i
Cc1ccnc(NC(=O)C2CC(=O)N(c3n[nH]c4ccccc34)C2)c1 (stereo not given) | i
COc1ccc(CCNC(=O)c2noc(-c3ccc(F)cc3)n2)cc1OC | i
CN(C)C(=O)c1ccc(NC(=O)c2c[nH]c3ccccc23)cc1 | i
O=C(COc1ccccc1)NC1CC(=O)N(C2Cc3ccccc3C2)C1 (stereo not given) | i
Cc1noc(C)c1-c1cc2c(cc(C)n2CCN(C)C)c(-c2ccc(CO)cc2)n1 | 25µM*
COc1ccc(CN2CCOc3nc(-c4ccc(O)c(F)c4)ncc3C2=O)cc1 | 32µM*
CN(Cc1cccs1)C(=O)/C=C/c1ccc(C#N)cc1 | i
O=C(c1ccccc1)N1CCCC2(C1)Nc1cccnc1NC2=NCc1ccccc1 (stereo not given) | 28µM*
COc1ccc(-c2ccc3ncc(Nc4ccc(C(N)=O)cc4)n3n2)cn1 | i
CCOc1ccc(C(=O)N2CCCC(n3cc(-c4nc(C5CC5)no4)nn3)C2)cc1 (stereo not given) | i
CC(=O)N1CC(CO)C2(CCN(C(=O)Cc3ccccc3Cl)CC2)C1 (stereo not given) | i
COc1ccc(NC(=O)C2(C)COCc3cnc(Nc4ccccc4)nc32)cn1 (stereo not given) | i
SMILES | KDM5B inh
CCc1nc2c(sc3cccc(F)c32)c(=O)n1CC(=O)Nc1ccc(C(C)=O)cc1 | i
O=C1CCCC2=C1C(c1ccc(F)cc1F)Nc1nonc1N2 (stereo not given) | i
CC1(C)C(=O)N(Cc2ccccc2F)[C@H]2CN(Cc3cccc(OC(F)(F)F)c3)C[C@H]2[S+]1(=O)[O-] | i
CC(C)[C@H](NC(=O)OCc1ccccc1)C(=O)OCC(=O)NC1(C#N)CCCC1 | i
CCc1ccc(N2CC(c3noc(-c4ccc5c(c4)OCO5)n3)CC2=O)cc1 (stereo not given) | 32µM*
COc1ccccc1C(=O)NCc1c[nH]c2ncccc12 | i
Cc1cc(N2CCN(C(=O)Cn3nnnc3CN3CCC(C)CC3)CC2)cc(C)n1 | i
CC(C(=O)NC1CCN(Cc2ccccc2)CC1)C1CCOCC1 (stereo not given) | i
Brc1cccc(CSc2nc3ncccc3o2)c1 | i
CC(=O)c1cc(Cl)ccc1OCC(=O)N1CCC(c2ccccc2)=N1 | i
NC(=O)c1ccccc1OCc1coc(-c2cccc(F)c2)n1 | i
O=C(NC1CC1)c1ccc2nnc(C3CC3)n2c1 | 100µM*
CC(C)CCN1C(=O)c2ccc(C(=O)OCC(=O)N(CC(C)C)C3CCS(=O)(=O)C3)cc2C1=O (stereo not given) | i
O=C1/C(=C\c2ccccc2)CCc2ccccc21 | i
O=C(c1cc2n(n1)CC(c1ccc(Cl)cc1)OC2)N1CCN(c2ccccc2Cl)CC1 (stereo not given) | i
COc1cccc(OC)c1C(=O)Nc1cccc(-c2cn3ccsc3n2)c1 | i
COc1ccccc1-c1ccc2ncc(Nc3ccc4c(c3)OCO4)n2n1 | i
Cc1nnc2n1CCC(NC(=O)c1ccc3cc[nH]c3c1)CC2 (stereo not given) | 28µM*
O=C(Nc1nonc1-c1ccc(Cl)cc1)c1ccccc1F | i
Cc1cc2cc(-c3c(C)noc3C)nc(Nc3ccccc3)c2o1 | 40µM*
COc1ccc(C(=O)NC[C@H]2O[C@@H](CC(=O)N3CCN(c4ccccn4)CC3)[C@H](O)[C@@H]2O)cc1 | i
CC(=O)Nc1ccc(S(=O)(=O)N2CCCCCC2c2ccc(C)s2)cc1 (stereo not given) | i
O=C(NCc1ccccc1Cl)c1noc(-c2ccc(F)cc2)n1 | i
CCOC(=O)CSc1nc2sc3c(c2c(=O)n1-c1ccc(OC)cc1)CC(C(C)C)OC3 (stereo not given) | i[11.5 µM]
CCc1ccc(NC(=O)CSc2nccn2-c2ccc(F)cc2)cc1 | i
SMILES | KDM5B inh
O=C(CCNC(=O)c1ccccc1Cl)N/N=C\c1ccc(O)cc1 | i
CSc1cccc(NC(=O)Cn2c(N3CCN(c4ccccc4)CC3)nc(C)cc2=O)c1 | i
Cc1nc(CN2CC3(CCN(C)C3)c3cc(C(=O)Nc4ccc(F)cc4)ccc32)cs1 (stereo not given) | 25µM*
COc1ccccc1NC(=O)c1nc2ccccc2nc1N1CCOCC1 | i
CC(OC(=O)c1c[nH]c2ccccc12)C(=O)NCc1ccccc1 (stereo not given) | i
CC(=O)Nc1cccc(-c2cnc3n[nH]c(-c4sccc4C)c3n2)c1 | i
CCS(=O)(=O)N1CCC(Nc2cccnc2)C1 (stereo not given) | 22µM*
COc1cccc(CNC(=O)c2c(C)noc2-c2ccccc2Cl)c1 | i
CCc1ccc(S(=O)(=O)c2nnn3c2nc(Nc2ccc(NC(C)=O)cc2)c2sccc23)cc1 | i
O=C(CC1CCCN(c2cn[nH]c(=O)c2)C1)NCCc1ccccc1 (stereo not given) | i
CNC(=O)[C@@H]1CN(C(=O)c2sccc2C)C[C@H]1c1nc(COC)no1 | i
CN(Cc1ccccc1C(F)(F)F)C1CCCc2ccccc21 (stereo not given) | i
COc1ccc(-c2csc3ncnc(Nc4cc(OC)c(OC)c(OC)c4)c23)cc1 | i
COc1cccc(NC(=O)C(CCSC)NC(=O)C2CCC(C)CC2)c1 (stereo not given) | i
CCC(=O)Nc1cc(C)c(O)c(-c2nc3cc(C(C)C)ccc3o2)c1 | i
O=C(NC1CCCCCCC1)c1ccc2ccccc2c1 | i
CC(C)n1nc(C(=O)OCC(=O)Nc2ccc3c(c2)OC(F)(F)O3)c2ccccc2c1=O | i
O=C(NC1CCN(c2cc(-c3ccccc3)[nH]n2)CC1)c1ccc2ncccc2c1 | i
Clc1cc2c(nn1)Nc1ccccc1S2 | i
c1cn(-c2ccc3cn[nH]c3c2)c(-c2cc3n(n2)CCCNC3)n1 | i
C[S+](=O)([O-])c1ccc(-c2nc(C(=O)NCCc3ccc(Cl)cc3)n3ccncc23)cc1 | 79µM*
CNCc1ccc(-c2ccc(C(=O)OC)cc2)o1 | i
CN1CCC2(C1)CN(Cc1ccccc1)c1ccc(C(=O)NCC[S+](C)(=O)[O-])cc12 (stereo not given) | 35µM*
CCS(=O)(=O)N1CCC(NC(=O)c2ccccc2C(=O)c2ccc(C)cc2)CC1 | i
Cc1ccccc1OCCn1c(CN(C)C(=O)c2ccco2)nc2ccccc21 | i
Clc1ccc(Cl)c(-c2nn3c(CN4CCCCC4)nnc3s2)c1 | i
CCN(CC)c1nc2ccccc2nc1C(=O)Nc1ccc(F)c(Cl)c1 | i
Cc1noc2ncnc(N3CCN(Cc4ccc(F)c(F)c4)C(CCO)C3)c12 (stereo not given) | i
CN1CCC(NC(=O)Cc2c[nH]c3ncc(-c4ccccc4)cc23)CC1 | 35µM*
COc1cccc(CN2Cc3nc(-c4c(C)noc4C)ccc3OCC2=O)c1 | i
